Results on 20 compounds are retold here after PubChem BioAssay AID602258 (National Center for Advancing Translational Sciences (NCATS), 2012).

Results filed as inconclusive are left out. Entries that show only a call come without a potency. Calls of active or inactive are those of the source. Calls come from the whole dose curve; as a rule, active = well fitted activation curve with a large enough effect; inconclusive = small, poorly fitted or top-dose-only effect; inactive = no such curve, though single readings can be large or run the other way.

The target of this assay is Relaxin receptor 2 (Homo sapiens) (UniProt Q8WXD0). The assay is described as follows: qHTS Assay for Agonists of the Relaxin Receptor RXFP1: RXFP2 SAR. To be noted: HEK293 RXFP2 cAMP TR-FRET agonist, 30 min; series mostly up to 78.1 µM. An excerpt: The relaxin hormone is involved in the variety of biological functions in normal tissues and diseases. The role of relaxin is well-established in female reproduction and parturition, mammary gland and endometrial development, maintenance of myometrial quiescence during pregnancy. Relaxin signaling through its G protein-coupled receptor (GPCR) RXFP1 results in ECM remodeling through regulation of collagen deposition, cell invasiveness, proliferation and overall tissue homeostasis. […] Recombinant human relaxin (rhRlx) is currently being tested in clinical trials as a protective agent in congestive heart failure, in treating severe preeclampsia, and as an anti-fibrotic agent in systemic sclerosis. Upon relaxin binding RXFP1 activation leads to the activation of adenylate cyclase (AC) via Gs. cAMP will activate PKA, which phosphorylates many signaling proteins. Thus, detection of cAMP increase is an easy and reliable indication of relaxin receptor activation. To screen for agonists of the relaxin receptor, a HEK293T cell line stably transfected with RXFP1 was used. RXFP1 activation was assayed by changes in cAMP levels as detected with a time-resolved fluorescence energy transfer (TR-FRET) cAMP detection kit. This assay measures activation of a cell expressing RXFP2, another GPCR targeted by relaxin, to determine the selectivity of compounds for RXFP1. NIH Chemical Genomics Center [NCGC] NIH Molecular Libraries Probe Production Centers Network [MLPCN] MLPCN Grant: R03 MH085705-01A1 Assay Submitter (PI): Alexander Agoulnik
Sequence of Relaxin receptor 2 (Homo sapiens) (Q8WXD0 whole entry, looked up): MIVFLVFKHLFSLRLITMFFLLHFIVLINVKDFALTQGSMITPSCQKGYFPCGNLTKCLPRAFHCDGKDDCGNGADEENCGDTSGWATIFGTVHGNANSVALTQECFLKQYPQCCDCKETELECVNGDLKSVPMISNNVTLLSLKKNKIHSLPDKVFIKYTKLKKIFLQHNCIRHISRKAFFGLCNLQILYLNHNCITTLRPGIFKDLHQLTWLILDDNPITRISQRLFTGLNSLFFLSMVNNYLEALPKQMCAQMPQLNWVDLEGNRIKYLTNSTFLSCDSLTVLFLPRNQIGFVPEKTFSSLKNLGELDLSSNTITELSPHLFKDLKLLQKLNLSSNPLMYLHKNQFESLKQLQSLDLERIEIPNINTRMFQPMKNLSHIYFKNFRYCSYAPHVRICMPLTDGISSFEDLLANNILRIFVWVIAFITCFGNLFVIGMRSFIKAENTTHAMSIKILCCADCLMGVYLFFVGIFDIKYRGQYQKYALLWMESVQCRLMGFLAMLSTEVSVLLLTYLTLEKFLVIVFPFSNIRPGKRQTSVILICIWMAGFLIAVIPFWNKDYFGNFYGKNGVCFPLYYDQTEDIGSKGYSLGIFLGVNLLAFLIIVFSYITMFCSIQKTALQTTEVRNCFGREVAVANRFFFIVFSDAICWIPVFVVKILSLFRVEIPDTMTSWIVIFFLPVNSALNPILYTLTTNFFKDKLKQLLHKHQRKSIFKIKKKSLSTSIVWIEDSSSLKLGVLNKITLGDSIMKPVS
This is a cell-based assay for cAMP second messenger response to screen for agonists of the RXFP2 receptor. The assay was conducted in the presence of a PDE4 inhibitor (Ro 20174). The cells were lysed and the cAMP levels were measured with a TR-FRET cAMP kit. Presence of cAMP in the cell lysate disrupts binding between the cryptate-labeled anti-cAMP and d2-labeled cAMP pair, leading to a decrease in the TR-FRET signal. Data were normalized to the controls for basal activity (buffer only) and 100% activity (29 nM porcine relaxin). The EC50 values were determined from concentration-response data modeled with the standard Hill equation 1536-well assay protocol for the HEK293 RXFP2 cAMP assay: (1) Add 3 ul HEK293 RXFP2 cell culture. 2000 cells/well in DMEM/F12, 10% FBS, 1x Pen/Strep (dispensed offline with MultiDrop Combi). (2) Incubate 16-24 hr at 37C, 5% CO2. (3) Add 1 ul 400uM Ro20174 in DPBS, 0.05% BSA, 0.005% Tween 20. (3) Add 23 nl compounds in DMSO solution. Final concentration was 0.5 - 58 uM. (4) Incubate 30 min at 37C, 5% CO2. (5) Add 1 ul cAMP-d2 in lysis buffer (HTRF cAMP HiRange kit, CisBio). (6) Add 1 ul anti-cAMP antibody-cryptate in lysis buffer (HTRF cAMP HiRange kit, CisBio). (7) Incubate 30 min at room temperature. (6) Detect the assay plate in a ViewLux plate reader (PerkinElmer) with Ex=320 nm, Em1=615 nm and Em2=665 nm. Keywords: relaxin, RXFP1, RXFP2, G-protein coupled receptor, cAMP, agonist, high throughput screening, MLSMR, MLSCN, NIH Roadmap, qHTS and NCGC
In the case of `CCOc1ccccc1C(=O)Nc1ccccc1C(=O)Nc1cccc(S(=O)(=O)C(F)(F)F)c1`, the Potency is 7.47 µM (active).

Turning to `O=C(Nc1ccccc1C(=O)Nc1cccc(C(F)(F)F)c1)c1ccccc1Cl`, the Potency result was “inactive”.

Turning to `CCCCOc1ccccc1C(=O)Nc1ccccc1C(=O)Nc1cccc(S(=O)(=O)C(F)(F)F)c1`, the Potency entry is “inactive”.

Turning to `O=C(Nc1cccc(S(=O)(=O)C(F)(F)F)c1)c1ccccc1NC(=O)C1CCCCC1`, the Potency result was “inactive”.

On to `CCC(CC)C(=O)Nc1ccccc1C(=O)Nc1cccc(C(F)(F)F)c1`, for which the Potency result is “inactive”.

As to `CCCCC(=O)Nc1ccccc1C(=O)Nc1cccc(C(F)(F)F)c1`, the Potency result was “inactive”.

With `Cc1ccccc1C(=O)Nc1ccccc1C(=O)Nc1cccc(C(F)(F)F)c1`, the Potency entry is “inactive”.

For the compound `CSc1cccc(NC(=O)c2ccccc2NC(=O)C2CCCCC2)c1`, the Potency result is “inactive”.

Consider `COCCNc1ccccc1C(=O)Nc1cccc(C(F)(F)F)c1`, for which the Potency entry was “inactive”.

Turning to `O=C(Nc1cccc(F)c1)c1ccccc1NC(=O)C1CCCCC1`, the Potency result was “inactive”.

Turning to `COc1ccccc1C(=O)N(C)c1ccccc1C(=O)Nc1cccc(C(F)(F)F)c1`, the Potency result was “inactive”.

With `CCCOc1ccccc1C(=O)Nc1ccccc1C(=O)Nc1cccc(S(=O)(=O)C(F)(F)F)c1`, the Potency entry was “inactive”.

In the case of `COc1ccccc1C(=O)Nc1ccccc1C(=O)Nc1cccc(C(F)(F)F)c1`, the Potency is 5.93 µM (active).

Take `COc1ccccc1CNc1ccccc1C(=O)Nc1cccc(C(F)(F)F)c1`: the Potency entry is “inactive”.

Consider `CCOc1ccccc1C(=O)NCCC(=O)Nc1cccc(S(=O)(=O)C(F)(F)F)c1`, for which the Potency entry is “inactive”.

On to `O=C(Nc1cccc([N+](=O)[O-])c1)c1ccccc1NC(=O)C1CCCCC1`, for which the Potency result is “inactive”.

On to `CCOc1ccccc1C(=O)Nc1ccncc1C(=O)Nc1cccc(S(=O)(=O)C(F)(F)F)c1`, for which the Potency is 9.4 µM (active).

Take `COc1ccccc1C(=O)Nc1cccc(C(=O)Nc2cccc(C(F)(F)F)c2)c1`: the Potency entry was “inactive”.

For `COc1ccc(C(=O)Nc2ccccc2C(=O)Nc2cccc(C(F)(F)F)c2)cc1`, the Potency result was “inactive”.

Consider `O=C(Nc1ccc(C(F)(F)F)cc1)c1ccccc1NC(=O)C1CCCCC1`, for which the Potency result is “inactive”.
